Source: the supplement of paper PMC3334620
The full ranking holds about 33,000 sequences; the median of “E-score (-0.5 to 0.5)” is about -0.013, and the highest 2% start at about 0.3. For the sample, the highest values were picked, then their nearest neighbours and some sequences at random.

Target: T1, Msn1 (UniProt P22148)
T1 sequence: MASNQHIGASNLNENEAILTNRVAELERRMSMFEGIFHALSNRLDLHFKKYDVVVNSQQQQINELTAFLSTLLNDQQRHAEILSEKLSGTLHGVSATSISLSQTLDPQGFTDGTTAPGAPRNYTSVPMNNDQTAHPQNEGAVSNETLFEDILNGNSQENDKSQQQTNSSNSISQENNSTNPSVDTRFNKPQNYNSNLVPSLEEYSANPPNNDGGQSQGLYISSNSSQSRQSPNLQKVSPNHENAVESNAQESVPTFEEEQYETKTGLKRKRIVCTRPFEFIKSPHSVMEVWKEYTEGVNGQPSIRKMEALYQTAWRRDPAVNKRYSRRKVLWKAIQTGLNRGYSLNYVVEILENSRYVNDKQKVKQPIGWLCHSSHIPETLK
Test: PBM E-score (8-mer binding enrichment) (E-score (-0.5 to 0.5)); higher = stronger / more preferred TF binding
Conditions: protein concentration: 200 nM; construct: GST-full length
Procedure: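 Universal 'all 10-mer' protein binding microarrays (Agilent AMADID 015681) probed with GST-tagged S. cerevisiae TFs (full-length or DBD) made by in vitro transcription/translation (PURExpress), about 100-200 nM. Bound TF was detected with fluorescent anti-GST. Each ungapped 8-mer (which stands for itself and its reverse complement) is scored by the PBM enrichment score (E-score), a modified Wilcoxon-Mann-Whitney statistic from -0.5 to +0.5, computed with the Universal PBM Analysis Suite. Scale: above 0.35 generally sequence-specific binding.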

| Sequence | PBM E-score |
| --- | --- |
| CACAAGGA | 0.0619 |
| CCGCTCAC | -0.22 |
| ATGCAGAG | -0.253 |
| ATGCGTGC | -0.0193 |
| AGAATGTC | 0.459 |
| AGGTACAG | 0.00868 |
| ATAGCATG | -0.207 |
| GGGAAAAA | 0.185 |
| CGACACGA | 0.274 |
| AGGGGACT | -0.151 |
| GCGAGGAC | 0.0256 |
| ACTTTTGA | 0.208 |
| AGTGGTCG | -0.0675 |
| GCGTCTGA | -0.101 |
| CATGTGTC | 0.298 |
| CATATGTC | 0.449 |
| GCCCGTTA | -0.266 |
| ATATTCGG | 0.11 |
| CTTTTGTC | 0.455 |
| ATCAGACA | 0.173 |
| GCGGTAGC | 0.041 |
| GGAACAAC | 0.0504 |
| GACATATA | 0.448 |
| GACATCAC | 0.118 |
| CTAAGCCC | -0.154 |
| GCCCGTCA | -0.234 |

| Sequence | PBM E-score |
| --- | --- |
| ATTTCGGA | 0.239 |
| AATGGACA | 0.438 |
| CAGGGACC | -0.273 |
| TCACTAGA | 0.0764 |
| AGGACACG | 0.467 |
| CCTATGTA | -0.0586 |
| ATGACAGC | 0.149 |
| CAGATGTA | -0.0817 |
| GAGGATCC | -0.0362 |
| ACGTCCGA | -0.00037 |
| GAAAAGGC | -0.0462 |
| AGTCCCAA | 0.17 |
| TCATATGA | 0.297 |
| AGTCAGGC | 0.0431 |
| CAGACAAG | 0.28 |
| CGCCTCTA | -0.0484 |
| ATCTGTCC | 0.387 |
| AACAGTAG | -0.0756 |
| ACATTTAG | 0.279 |
| CGGCCACG | -0.189 |
| AGAGAGAC | -0.0618 |
| ACAAATGT | 0.446 |
| ATTAGTCG | 0.16 |
| CCGGGACC | -0.159 |
| CTAAATTA | 0.144 |
| AGCCACGA | -0.181 |

| Sequence | PBM E-score |
| --- | --- |
| TGGTACCA | -0.0646 |
| CGTGGCAC | 0.0166 |
| AGCACACG | -0.0792 |
| CCTGGACG | -0.182 |
| AGTCCAAA | 0.214 |
| CACGACAA | 0.256 |
| ATCCTTGA | -0.0979 |
| AGTAAAAC | -0.0534 |
| CCATTGGC | -0.0912 |
| TGACATAA | 0.364 |
| GACTCATC | -0.0489 |
| AAGGACAG | 0.296 |
| CGGGACAA | 0.463 |
| AGAATGTA | 0.167 |
| ATTGTCCA | 0.466 |
| GCTTCTAC | -0.0502 |
| CCAAAAAC | 0.0933 |
| AATGTCTC | 0.463 |
| CACCTGAG | -0.0701 |
| CACATTCC | 0.0503 |
| ACAATGTG | 0.0288 |
| AATAATAG | -0.0638 |
| AAGACATT | 0.414 |
| CGTGGACA | 0.408 |
| ATGACACG | 0.214 |
| AAAAATAT | 0.208 |

| Sequence | PBM E-score |
| --- | --- |
| CGGACAGC | 0.182 |
| AGTCTGTC | 0.0754 |
| AGCATGTC | 0.318 |
| ATTGCGGA | 0.145 |
| ATTGTCTG | 0.34 |
| CGGACAAC | 0.369 |
| TAACATAA | 0.214 |
| TATGGACA | 0.476 |
| AAAAAATG | 0.287 |
| ATTGTTCG | 0.259 |
| CCGTCCAG | -0.00159 |
| GCGCTAGC | -0.0831 |
| CCAGGACC | -0.105 |
| AGAAAACA | 0.108 |
| CCCGACAG | 0.052 |
| ACCATGTC | 0.218 |
| AAGACACT | 0.163 |
| ACAAATAT | 0.404 |
| ACTGTCCG | 0.183 |
| GGACTCAC | -0.116 |
| ACATTTAT | 0.319 |
| ATTAGCTA | -0.086 |
| GACAAAGA | 0.404 |
| ATAAGTCG | 0.0746 |
| TATGGGGA | 0.123 |
| CTAGACAC | 0.0417 |

| Sequence | PBM E-score |
| --- | --- |
| GCCCGCTA | -0.211 |
| AACGGGTC | -0.155 |
| TGTACTAA | 0.321 |
| ACCCCACA | -0.0822 |
| CCGGGACA | 0.457 |
| AGTACAAA | 0.44 |
| AATATGTG | 0.181 |
| AGCGACAA | 0.301 |
| ACTCCCTG | -0.28 |
| AGGTTAAC | -0.0876 |
| ACAAAAGC | 0.364 |
| CCGACAAA | 0.42 |
| AGCATACC | -0.0756 |
| CGACAGAA | 0.167 |
| CGTTTCAG | 0.176 |
| AGCTCTAC | -0.104 |
| AATGCCCC | -0.197 |
| AAAATTGC | 0.054 |
| ATTTGCGC | 0.104 |
| CAAGGGCG | -0.191 |
| ACGTGACA | 0.27 |
| CTGTCCTA | 0.346 |
| AAAGGCCG | -0.00669 |
| AAAGACAC | 0.213 |
| CACAAAAC | 0.0522 |
| ATACATAC | -0.0367 |

| Sequence | PBM E-score |
| --- | --- |
| CGGGCAAG | 0.0918 |
| GCCCGGAA | 0.0421 |
| GACCCGAC | -0.0784 |
| ATGCCAAC | 0.0264 |
| GCAGAGGC | -0.241 |
| CTCTATGC | -0.0926 |
| AACAGACA | 0.295 |
| AAGCTCGT | 0.0392 |
| AACAATCC | 0.136 |
| CGTCCGAA | 0.222 |
| GAGGACCA | -0.184 |
| GGAACCCC | -0.334 |
| TGCGGACA | 0.427 |
| GAGAGTTA | -0.0018 |
| GACAAACC | 0.445 |
| CCACAACC | -0.0582 |
| AACATTAA | 0.158 |
| CGCATGTA | 0.0633 |
| TTACAAAA | 0.12 |
| ATTTTGTC | 0.468 |
| CGACATCA | 0.125 |
| TACTTCAA | 0.16 |
| AAGGATTG | 0.191 |
| ATATGGAC | 0.356 |
| GGTGTCGA | -0.0245 |
| ATTGTTAA | 0.0881 |

| Sequence | PBM E-score |
| --- | --- |
| AGCATGTG | -0.0619 |
| AAGCCGCA | -0.0983 |
| AGGTACAA | 0.394 |
| AAAATCTG | 0.182 |
| AATGTGCG | -0.0792 |
| GATGGTCA | -0.0299 |
| CGAAGATC | -0.0505 |
| CACATTAC | 0.0152 |
| CATTGCGA | -0.0316 |
| AACTACTT | 0.00311 |
| AAGACATC | 0.281 |
| CTCGAACC | -0.0331 |
| GTGTCTGA | 0.185 |
| CCGGTACA | 0.319 |
| ATTAGGAA | -0.00879 |
| CAACTATG | 0.161 |
| AAACAAAC | 0.192 |
| AGCGAATG | -0.207 |
| ACACAAAC | 0.0132 |
| GGTGTCCA | 0.352 |
| AGAGGAGG | -0.382 |
| TCAAATAA | 0.234 |
